In PubChem BioAssay (NCATS):
A number with no mark means an inactive call. Records with an inconclusive call do not appear. The source made the active and inactive calls. Unless noted, calls come from the whole dose curve; as a rule, active = well fitted curve in the direction sought with a large enough effect; inconclusive = small, poorly fitted or top-dose-only effect, or another doubt; inactive = no such curve, though single readings can be large; an effect the other way counts as inactive or inconclusive.

Tests used:
[1] = target: Lysosomal acid glucosylceramidase (Homo sapiens) (UniProt P04062); test: Glucocerebrosidase-p2 (AID 348; in the data active = potency below about 10 µM; note: potency is the fitted concentration of half-maximal effect); settings: purified GBA, blue fluorogenic substrate, 40 min
Outline: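 Compounds titrated from 0.6 nM upwards against 0.2 nM enzyme in pH 5.9 citric acid/KH2PO4, taurocholate, tween-20; blue fluorogenic substrate 80 uM, 40 min room temperature, stopped and read Ex 365/Em 440 for AC50.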

[2] = AP1 Signaling Pathway (AID 357; active = well fitted curve in either direction with a large enough effect, not every such curve was filed as active;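 note: ME-180 reporter cells stimulated with EGF at its EC50 level; % is set by controls: 0 for no effect and ±100 for the full control effect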); settings: ME-180 AP-1-bla reporter, EGF-induced, beta-lactamase ratio, 5 h; at 7.69 µM (top of the series) unless noted
Outline: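 AP-1-bla ME-180 cells, Opti-MEM + 0.5% dialyzed FBS, plated overnight 37 °C. Cpd titration + EC50 EGF, 5 h 37 °C. CCF4 2.5 h RT; ex 405, em 460/530 ratio → %activity, AC50.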

[3] = target: Cytochrome P450 1A2 (Homo sapiens) (UniProt P05177); test: p450-cyp1a2 (AID 410; calls by dose curve; note: potency is the fitted concentration of half-maximal effect); settings: recombinant CYP1A2, luciferin-ME demethylation, luminescence; series mostly up to 57 µM
Outline: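 Human CYP1A2 (20nM) demethylated Luciferin-ME at its Km (100uM) in 100mM KPO4. After 10 min compound preincubation, NADPH regeneration ran the reaction 60 min at room temperature. Luciferin was read by luminescence, normalized to 57 uM furafylline.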

[4] = NFAT Signaling Pathway (AID 444; active = well fitted curve in either direction with a large enough effect, not every such curve was filed as active;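 note: carbachol stimulus at about its EC50 of 1 µM final; % is set by controls: 0 for no effect and ±100 for the full control effect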); settings: Jurkat NFAT-bla M1, carbachol, beta-lactamase ratio, 5 h; at 7.69 µM (top of the series) unless noted
Outline: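 Read-out: CCF4 FRET ratio (460 nm/530 nm) after 1 h RT dye loading, used for %activity and AC50 from titration series. Cells: Jurkat NFAT-β-lactamase/M1 line, treated with compound plus 1 uM carbachol for 5 h, 37 °C.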

[5] = Stat Signaling Pathway (AID 446; active = well fitted curve in either direction with a large enough effect, not every such curve was filed as active;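 note: ME-180 cervical cancer cells given 40 pM IL-6 alongside compound; SIE-controlled beta-lactamase reporter measured as 460/530 nm FRET emission ratio; % is set by controls: 0 for no effect and ±100 for the full control effect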); settings: ME-180 SIE beta-lactamase reporter, IL-6 stimulated, 5 h; at 7.69 µM (top of the series) unless noted
Outline: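 ME-180 cells carrying a SIE-driven beta-lactamase reporter are stimulated with 40 pM IL-6 for 5 h at 37C in the presence of compound. The 460/530 nm FRET substrate ratio is read after 2.5 h at RT. Data are normalised to 300 pM IL-6 and to 125 nM JAK inhibitor controls.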

[6] = target: Glucocorticoid receptor (Homo sapiens) (UniProt P04150); test: GR-GFP Redistribution (AID 450;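 active = compounds whose dose series gives a full or clear partial fitted curve of increased nuclear translocation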; note: potency is the fitted concentration of half-maximal effect); settings: U2OS GR-GFP nuclear translocation, laser cytometry, 2 h
[7] = target: Glucocorticoid receptor (Homo sapiens) (UniProt P04150); test: GR-EFC Redistribution (AID 451; calls by dose curve; note: potency is the fitted concentration of half-maximal effect); settings: CHO-K1 GR-EFC translocation, beta-gal luminescence, 2 h
Outline: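 Translocation of GR-ED fusion to nuclear EA restores b-gal, read by luminescence after 1 h room-temperature detection. Engineered CHO-K1 biosensor cells, 1,000/well, exposed 2 h at 37 C to titrations up to 46 uM final.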

[8] = target: Mitogen-activated protein kinase 10 (Mus musculus) (UniProt Q61831); test: JNK3 AlphaScreen Assay (AID 530; active = well fitted curve in either direction with a large enough effect, not every such curve was filed as active;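 note: kinase came from lysate of stimulated human HepG2 cells; signal reports phosphorylation of biotinylated GST-cJun 1-79 at Ser73 with 10 µM ATP; % is set by controls: 0 for no effect and ±100 for the full control effect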); settings: JNK3 lysate, c-Jun phosphorylation; series mostly up to 57.1 µM
Outline: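 Room-temperature AlphaScreen kinase assay; pre-activated HepG2 lysate as JNK3 source, biotin-GST-cJun(1-79) substrate, 10 uM ATP, compound 15 min preincubation.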

[9] = target: Cytochrome P450 3A4 (Homo sapiens) (UniProt P08684); test: qHTS Assay for Inhibitors and Substrates of Cytochrome P450 3A4 (AID 884); settings: recombinant CYP3A4, Luciferin-PPXE luminescence; series mostly up to 57.1 µM; note: potency is the fitted concentration of half-maximal effect; nearly all actives have a fitted effect of over 50% in size
Outline: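 20 nM human CYP3A4 with 25 uM Luciferin-PPXE (at KM) in 200 mM KPO4, preincubated 10 min with compound; NADPH regeneration started a 60 min RT reaction. Luciferin detected by luminescence, normalized to 57 uM ketoconazole as full inhibition.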

[10] = target: Cytochrome P450 3A4 (Homo sapiens) (UniProt P08684); test: qHTS Assay for Activators of Cytochrome P450 3A4 (AID 885); settings: recombinant CYP3A4, Luciferin-PPXE luminescence, 60 min; series mostly up to 57.1 µM; note: nearly all actives have a fitted effect of over 65% in size
Outline: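 Human CYP3A4 (20 nM) with Luciferin-PPXE at 25 uM (its KM) in 200 mM KPO4; 10 min compound preincubation, then NADPH regeneration and 60 min reaction at RT. Luciferin read by luminescence; normalized to 57 uM ketoconazole full inhibition.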

[11] = target: Cytochrome P450 2D6 (Homo sapiens) (UniProt P10635); test: qHTS Assay for Inhibitors and Substrates of Cytochrome P450 2D6 (AID 891); settings: recombinant CYP2D6, luciferin-ME EGE luminescence; series mostly up to 57.1 µM; note: potency is the fitted concentration of half-maximal effect; nearly all actives have a fitted effect of over 60% in size
Outline: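 Human CYP2D6 (5 nM) with 30 uM Luciferin-ME EGE (at Km) in 100 mM KPO4, compound preincubated 10 min, then NADPH regeneration system for 60 min at room temperature. Luciferin read by luminescence; normalized to 1.43 uM quinidine.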

[12] = target: Cytochrome P450 2C19 (Homo sapiens) (UniProt P33261); test: qHTS Assay for Inhibitors and Substrates of Cytochrome P450 2C19 (AID 899); settings: recombinant CYP2C19, luciferin-H EGE luminescence; series mostly up to 57.1 µM; note: potency is the fitted concentration of half-maximal effect; nearly all actives have a fitted effect of over 60% in size
Outline: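 Luminescence readout of luciferin formed from 10uM Luciferin-H EGE (KM level) by 5 nM CYP2C19 in 50mM KPO4. 60 min NADPH-driven reaction at 37C after 10 min compound preincubation; data scaled to 57uM ketoconazole inhibition.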

[13] = target: Dual specificity protein kinase CLK4 (Homo sapiens) (UniProt Q9HAZ1); test: qHTS Assay for Inhibitors of CDC-like Kinase 4 (Kinase-Glo Assay) (AID 1770); settings: recombinant Clk4, Kinase-Glo ATP depletion luminescence; series mostly up to 66.7 µM; note: nearly all actives have a fitted effect of over 65% in size; note: potency is the fitted concentration of half-maximal effect
Outline: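 Substrate mix (RS peptide 100 uM, ATP 1 uM) dispensed, compound pinned in, then Clk4 added to 25 nM final. Incubated 4.5 h at RT; Kinase-Glo reagent added, luminescence read after 5 min.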

[14] = target: Dual specificity protein kinase CLK4 (Homo sapiens) (UniProt Q9HAZ1); test: qHTS Assay for Inhibitors of CDC-like Kinase 4 (ADP-Glo Assay) (AID 1771); settings: recombinant CLK4, ADP-Glo luminescence; series mostly up to 80 µM; note: nearly all actives have a fitted effect of over 70% in size; note: potency is the fitted concentration of half-maximal effect
Outline: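 Clk4 (25 nM) was incubated 1 hr at room temperature with 100 uM RS repeat peptide and 1 uM ATP in buffer with 2 mM MgCl2, 0.5 mM EGTA, 2.5 mM DTT. ADP formed was quantified by ADP-Glo luminescence.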

[15] = target: Ubiquitin carboxyl-terminal hydrolase 1 (Homo sapiens) (UniProt O94782); test: Inhibitors of USP1/UAF1: Pilot qHTS (AID 504865); settings: purified USP1/UAF1, Ub-rhodamine cleavage fluorescence; series mostly up to 54.9 µM;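 note: rhodamine fluorescence freed from ubiquitin-rhodamine substrate followed over time; top concentration of the series differs between compounds; % is set by controls: 0 for no effect and ±100 for the full control effect; nearly all actives have a fitted effect of over 35% in size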
Outline: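 In 50mM HEPES pH 7.8 containing 0.5mM EDTA, 1mM TCEP, 0.1 mg/ml BSA and 0.01% Tween-20, 1nM USP1/UAF1 is exposed to compound for 15 min, then Ub-Rho (150nM final) is added and fluorescence is read over time.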

[16] = Primary qHTS for small molecule stabilizers of the endoplasmic reticulum resident proteome: Secreted ER Calcium Modulated Protein (SERCaMP) assay (AID 1508630); settings: SH-SY5Y GLuc-SERCaMP (Gaussia luciferase released on ER calcium loss) secretion, thapsigargin, luminescence; series mostly up to 38.4 µM; note: % is set by controls: 0 for no effect and ±100 for the full control effect
Outline: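 GLuc-SERCaMP-expressing SH-SY5Y cells, pretreated 16 h with compound, are challenged with thapsigargin to empty ER calcium stores; after 4 h, coelenterazine is added directly to the medium and luminescence is imaged.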

[17] = target: 3',5'-cyclic-AMP phosphodiesterase 4B (Homo sapiens) (UniProt Q07343); test: qHTS Assay for Inhibitors of PDE-IV (AID 607; active = well fitted activation curve with a large enough effect in the main read-out, with a control signal flat, not every such curve was filed as active; note: % of control where 0% means no effect); settings: HEK293 ACTOne CNG channel cells, membrane potential fluorescence; series mostly up to 22.9 µM
Outline: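 HEK293 ACTOne cells with CNG channel (1000/well), endogenous PDE4; membrane potential dye, compounds up to 22.9 uM final. Fluorescence Ex 535/Em 590; RO 20-1724 (100 uM final) as reference.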

Chain of Cytochrome P450 1A2 (Homo sapiens) (P05177 whole entry, looked up): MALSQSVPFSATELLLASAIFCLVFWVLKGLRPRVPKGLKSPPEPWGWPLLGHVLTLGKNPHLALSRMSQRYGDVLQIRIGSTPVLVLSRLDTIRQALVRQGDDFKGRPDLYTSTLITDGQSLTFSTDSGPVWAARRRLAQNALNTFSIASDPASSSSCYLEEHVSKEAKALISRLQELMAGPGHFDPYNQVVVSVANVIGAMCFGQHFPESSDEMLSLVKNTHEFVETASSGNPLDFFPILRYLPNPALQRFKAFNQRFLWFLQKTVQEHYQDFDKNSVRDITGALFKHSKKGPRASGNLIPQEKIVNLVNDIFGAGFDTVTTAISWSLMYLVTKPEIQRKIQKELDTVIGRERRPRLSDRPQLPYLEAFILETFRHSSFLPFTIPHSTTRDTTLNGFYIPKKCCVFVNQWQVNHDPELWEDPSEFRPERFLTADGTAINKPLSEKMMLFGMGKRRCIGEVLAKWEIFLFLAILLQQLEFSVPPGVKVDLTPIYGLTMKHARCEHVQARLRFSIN
Chain of 3',5'-cyclic-AMP phosphodiesterase 4B (Homo sapiens) (Q07343 whole entry, looked up): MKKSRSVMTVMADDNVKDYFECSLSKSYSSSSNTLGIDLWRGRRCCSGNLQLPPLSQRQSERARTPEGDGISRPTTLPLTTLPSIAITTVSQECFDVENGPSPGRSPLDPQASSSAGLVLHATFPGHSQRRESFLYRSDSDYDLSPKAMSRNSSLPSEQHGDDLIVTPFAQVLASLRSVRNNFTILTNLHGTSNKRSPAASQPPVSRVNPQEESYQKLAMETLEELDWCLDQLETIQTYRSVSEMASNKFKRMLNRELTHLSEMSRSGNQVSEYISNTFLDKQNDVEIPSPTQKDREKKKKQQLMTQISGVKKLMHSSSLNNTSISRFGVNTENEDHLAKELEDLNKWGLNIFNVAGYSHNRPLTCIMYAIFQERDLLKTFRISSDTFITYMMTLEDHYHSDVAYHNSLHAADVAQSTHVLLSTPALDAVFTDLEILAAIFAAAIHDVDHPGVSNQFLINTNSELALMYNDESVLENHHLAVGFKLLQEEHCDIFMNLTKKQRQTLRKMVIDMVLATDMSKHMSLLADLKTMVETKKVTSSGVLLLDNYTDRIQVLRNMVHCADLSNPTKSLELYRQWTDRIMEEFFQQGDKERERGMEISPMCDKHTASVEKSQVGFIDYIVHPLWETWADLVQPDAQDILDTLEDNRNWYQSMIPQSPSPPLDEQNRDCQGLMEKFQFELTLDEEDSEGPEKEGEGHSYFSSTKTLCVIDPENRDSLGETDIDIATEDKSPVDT
Chain of Lysosomal acid glucosylceramidase (Homo sapiens) (P04062 whole entry, looked up): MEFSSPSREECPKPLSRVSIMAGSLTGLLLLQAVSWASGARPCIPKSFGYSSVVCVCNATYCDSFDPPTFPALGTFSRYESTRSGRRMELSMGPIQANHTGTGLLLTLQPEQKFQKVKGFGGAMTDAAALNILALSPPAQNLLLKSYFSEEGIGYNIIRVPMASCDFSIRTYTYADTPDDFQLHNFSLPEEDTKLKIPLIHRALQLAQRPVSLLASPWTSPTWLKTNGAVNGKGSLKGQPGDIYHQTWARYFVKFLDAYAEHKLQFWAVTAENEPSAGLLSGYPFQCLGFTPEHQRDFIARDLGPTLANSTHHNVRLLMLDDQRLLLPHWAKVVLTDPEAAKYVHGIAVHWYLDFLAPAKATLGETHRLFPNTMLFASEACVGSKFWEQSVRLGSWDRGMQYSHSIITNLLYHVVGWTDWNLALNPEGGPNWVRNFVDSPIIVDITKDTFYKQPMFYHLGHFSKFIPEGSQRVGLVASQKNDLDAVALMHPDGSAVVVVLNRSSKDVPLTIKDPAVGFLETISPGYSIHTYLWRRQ
Chain of Cytochrome P450 3A4 (Homo sapiens) (P08684 whole entry, looked up): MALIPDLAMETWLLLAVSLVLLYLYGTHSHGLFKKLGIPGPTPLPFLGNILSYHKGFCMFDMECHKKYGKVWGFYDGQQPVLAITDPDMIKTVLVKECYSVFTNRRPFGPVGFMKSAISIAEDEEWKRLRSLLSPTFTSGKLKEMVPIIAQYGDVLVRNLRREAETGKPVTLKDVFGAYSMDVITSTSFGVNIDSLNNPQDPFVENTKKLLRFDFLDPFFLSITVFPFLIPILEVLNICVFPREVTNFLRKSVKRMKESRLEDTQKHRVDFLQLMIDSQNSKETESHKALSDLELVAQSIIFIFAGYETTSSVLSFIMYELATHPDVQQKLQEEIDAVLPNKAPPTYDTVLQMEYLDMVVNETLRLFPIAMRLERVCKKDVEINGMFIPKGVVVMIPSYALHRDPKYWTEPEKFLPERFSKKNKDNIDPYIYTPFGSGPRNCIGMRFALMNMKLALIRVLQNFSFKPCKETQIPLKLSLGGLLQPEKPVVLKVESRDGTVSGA
Chain of Glucocorticoid receptor (Homo sapiens) (P04150 whole entry, looked up, the tested form may be a part): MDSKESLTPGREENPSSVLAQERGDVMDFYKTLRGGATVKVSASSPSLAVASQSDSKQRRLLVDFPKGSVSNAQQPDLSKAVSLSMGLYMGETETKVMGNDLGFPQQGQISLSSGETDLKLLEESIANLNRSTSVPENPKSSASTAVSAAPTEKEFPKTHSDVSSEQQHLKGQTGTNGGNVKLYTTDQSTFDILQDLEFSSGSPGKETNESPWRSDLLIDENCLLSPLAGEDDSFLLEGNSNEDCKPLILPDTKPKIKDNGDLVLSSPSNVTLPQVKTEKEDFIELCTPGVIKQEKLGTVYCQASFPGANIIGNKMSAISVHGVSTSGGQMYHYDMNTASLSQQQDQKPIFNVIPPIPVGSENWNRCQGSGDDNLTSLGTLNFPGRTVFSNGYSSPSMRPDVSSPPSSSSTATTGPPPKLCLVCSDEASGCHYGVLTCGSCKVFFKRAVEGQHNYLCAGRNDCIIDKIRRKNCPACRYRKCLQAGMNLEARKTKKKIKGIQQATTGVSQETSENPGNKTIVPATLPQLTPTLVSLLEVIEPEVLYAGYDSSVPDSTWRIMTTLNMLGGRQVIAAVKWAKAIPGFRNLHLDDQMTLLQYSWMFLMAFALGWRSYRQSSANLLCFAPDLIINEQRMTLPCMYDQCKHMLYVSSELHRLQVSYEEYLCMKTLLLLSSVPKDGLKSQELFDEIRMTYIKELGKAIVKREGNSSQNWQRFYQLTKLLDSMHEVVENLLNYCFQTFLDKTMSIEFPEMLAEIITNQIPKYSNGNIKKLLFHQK
Chain of Ubiquitin carboxyl-terminal hydrolase 1 (Homo sapiens) (O94782 whole entry, looked up): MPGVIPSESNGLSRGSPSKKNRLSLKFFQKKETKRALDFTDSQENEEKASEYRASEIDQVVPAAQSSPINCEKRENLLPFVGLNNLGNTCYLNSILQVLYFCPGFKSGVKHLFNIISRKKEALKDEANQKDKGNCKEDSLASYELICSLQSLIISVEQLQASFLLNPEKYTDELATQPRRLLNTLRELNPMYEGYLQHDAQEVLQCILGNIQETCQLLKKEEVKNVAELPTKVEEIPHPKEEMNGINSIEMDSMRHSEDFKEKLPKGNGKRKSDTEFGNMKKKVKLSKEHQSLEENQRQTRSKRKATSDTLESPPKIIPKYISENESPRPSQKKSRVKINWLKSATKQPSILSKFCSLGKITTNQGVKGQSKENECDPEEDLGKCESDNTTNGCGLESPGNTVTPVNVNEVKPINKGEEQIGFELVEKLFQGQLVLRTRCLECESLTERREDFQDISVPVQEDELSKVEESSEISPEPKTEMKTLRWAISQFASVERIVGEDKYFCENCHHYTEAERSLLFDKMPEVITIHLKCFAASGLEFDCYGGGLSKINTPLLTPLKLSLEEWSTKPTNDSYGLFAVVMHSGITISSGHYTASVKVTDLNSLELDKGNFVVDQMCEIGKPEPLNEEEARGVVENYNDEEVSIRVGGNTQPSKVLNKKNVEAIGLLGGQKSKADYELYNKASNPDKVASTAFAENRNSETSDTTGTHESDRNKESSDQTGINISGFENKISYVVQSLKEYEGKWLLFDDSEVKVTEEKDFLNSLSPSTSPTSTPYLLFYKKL
Chain of Dual specificity protein kinase CLK4 (Homo sapiens) (Q9HAZ1 whole entry, looked up): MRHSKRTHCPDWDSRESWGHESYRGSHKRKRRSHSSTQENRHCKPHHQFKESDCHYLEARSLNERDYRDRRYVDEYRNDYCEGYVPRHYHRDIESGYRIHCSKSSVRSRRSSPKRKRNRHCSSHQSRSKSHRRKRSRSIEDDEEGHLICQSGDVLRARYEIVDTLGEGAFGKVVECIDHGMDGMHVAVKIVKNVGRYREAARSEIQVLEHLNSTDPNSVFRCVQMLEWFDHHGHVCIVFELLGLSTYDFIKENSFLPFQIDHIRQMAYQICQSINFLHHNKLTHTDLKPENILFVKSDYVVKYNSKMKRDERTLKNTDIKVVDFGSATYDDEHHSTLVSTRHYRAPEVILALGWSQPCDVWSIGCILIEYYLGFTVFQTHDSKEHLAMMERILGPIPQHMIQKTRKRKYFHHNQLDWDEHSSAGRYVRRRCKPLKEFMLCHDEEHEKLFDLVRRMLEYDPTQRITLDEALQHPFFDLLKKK
Chain of Cytochrome P450 2D6 (Homo sapiens) (P10635 whole entry, looked up): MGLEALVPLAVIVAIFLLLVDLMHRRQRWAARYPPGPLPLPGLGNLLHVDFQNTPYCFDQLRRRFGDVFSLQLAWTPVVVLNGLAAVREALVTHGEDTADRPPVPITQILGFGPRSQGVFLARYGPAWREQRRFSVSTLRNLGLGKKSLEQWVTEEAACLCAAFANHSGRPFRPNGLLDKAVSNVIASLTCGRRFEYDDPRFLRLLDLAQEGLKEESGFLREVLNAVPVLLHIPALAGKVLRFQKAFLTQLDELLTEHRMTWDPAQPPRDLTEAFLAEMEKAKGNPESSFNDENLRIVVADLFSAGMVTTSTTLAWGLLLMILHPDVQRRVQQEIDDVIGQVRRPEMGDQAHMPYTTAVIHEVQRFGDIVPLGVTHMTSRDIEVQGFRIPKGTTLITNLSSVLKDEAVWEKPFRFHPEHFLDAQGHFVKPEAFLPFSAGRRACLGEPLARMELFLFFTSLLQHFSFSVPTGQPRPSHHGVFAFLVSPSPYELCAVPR

Row | SMILES | Potency [1] | activity change, negative = inhibition [2] | Potency [3] | activity change, negative = inhibition [4] | activity, negative = inhibition [5] | Potency [6] | Potency [7] | Potency [8] | Potency [9] | Potency [10] | Potency [11] | Potency [12] | Potency [13] | Potency [14] | Potency [15] | outcome [16] | Potency [17]
1 | COc1ccc(CNc2ncncc2-c2cccc(C#N)c2)c(OC)c1 | > 11.4 µM | -5.26% | 7.94 µM (active) | 13.9% | 8.97% | > 46 µM | > 46 µM | inactive | 316 nM (active) | inactive | 5.01 µM (active) | 5.01 µM (active) | 28.2 µM (active) | 35.5 µM (active) | inactive | inactive | 
2 | COCCn1c(=O)c(-c2cn(C)c3ccccc23)nc2cnc(OCc3ccccc3)nc21 | > 11.4 µM | -1.93% | 5.01 µM (active) | -4.76% | 23.6% | > 9.22 µM | > 46 µM | inactive |  | inactive |  |  | inactive | inactive | inactive | inactive | 
3 | COc1cccc(-c2cc(NCc3cnc(C)cn3)ncn2)c1 | > 11.4 µM | 12.1% | 5.01 µM (active) | -0.299% | -1.25% | > 46 µM | > 46 µM | inactive |  | inactive |  |  | 17.8 µM (active) | 15.8 µM (active) | inactive | inactive | inactive
4 | COc1cccc(-c2nc(NCCNC(C)=O)c3ccccc3n2)c1 | > 11.4 µM | -4.33% | 2.51 µM (active) | 8.46% | 3.51% | > 46 µM | > 46 µM | inactive |  | inactive | 3.98 µM (active) |  | 31.6 µM (active) | 28.2 µM (active) | inactive | inactive | inactive
5 | CN(C)c1ncc2nc(-c3cc(F)cc(F)c3)c(=O)n(-c3ccccc3)c2n1 | > 11.4 µM | -8.03% | 0.316 µM (active) | 9.84% | 12.5% | > 9.22 µM | > 46 µM | inactive |  |  |  |  | inactive | inactive | inactive | inactive | inactive
6 | COc1ccccc1-c1cc(NCc2cccs2)ncn1 | > 11.4 µM | 0.573% | 1.58 µM (active) | 9.61% | -5.58% | > 46 µM | > 46 µM | inactive |  | inactive |  |  | 14.1 µM (active) | 14.1 µM (active) | inactive | inactive | inactive
